pPAFAH inh – pPAFAH (human) enzyme inhibition; Q13093; recombinant pPAFAH, FP-rhodamine probe fluorescence polarization; inhibition, % at 3.39 µM; hit rate 1.5% among 330,000; AID 463082;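 active means inhibition above the mean inhibition across the screen plus 3 SD, cut at about 25% in these data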;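 further: inhibitors block binding of the rhodamine activity-based probe so polarization drops; 0% = enzyme with DMSO and 100% = wells lacking pPAFAH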
PAFAH1B2 FP inh – inhibitors of human PAFAH1B2; P68402; recombinant PAFAH1B2, FP-rhodamine activity probe, fluorescence polarization; inhibition, % at 3.39 µM; hit rate 1.2% among 340,000;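 active means inhibition above the mean of all tested compounds plus 3 SD, cut at about 24% in these data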;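 further: 0% = enzyme with DMSO and 100% = wells lacking PAFAH1B2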
Target sequence (P68402 whole entry, looked up): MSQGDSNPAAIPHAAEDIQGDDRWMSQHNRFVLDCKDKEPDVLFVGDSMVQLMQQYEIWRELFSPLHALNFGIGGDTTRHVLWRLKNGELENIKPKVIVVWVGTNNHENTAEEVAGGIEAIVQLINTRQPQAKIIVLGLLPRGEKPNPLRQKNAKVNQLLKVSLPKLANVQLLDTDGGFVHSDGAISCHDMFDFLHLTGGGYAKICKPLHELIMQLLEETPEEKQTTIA
PAFAH2 FP inh – inhibitors of human PAFAH2 | Q99487 | recombinant PAFAH2, FP-rhodamine activity probe, fluorescence polarization | inhibition, % at 3.39 µM | hit rate 0.99% among 340,000;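 active means inhibition above the mean over all tested compounds plus 3 SD, cut at about 30% in these data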;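 further: inhibitors block probe labeling of enzyme so polarization drops; 0% = enzyme with DMSO and 100% = wells lacking PAFAH2 protein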
Fam108B inh – counter-screen for RBBP9 inhibitors: inhibitors of mouse Fam108B; hit rate 0.33% among 300,000; recombinant Fam108B, FP-Rh probe fluorescence polarization; inhibition, % at 9.51 µM; AID 1947;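 active means inhibition above the screen mean inhibition plus 3 SD, computed separately per campaign, cut at about 18% in these data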;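 further: inhibitors lower polarization as less probe binds the enzyme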
PAFAH1B3 inh – inhibitors of human PAFAH1B3; recombinant PAFAH1B3, FP-rhodamine probe, fluorescence polarization; inhibition, % at 3.39 µM; hit rate 0.28% among 340,000; AID 492972;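 active means inhibition above the screen-wide average of all tested compounds plus 3 SD, cut at about 25% in these data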;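 further: 0% = enzyme with DMSO only and 100% = wells lacking PAFAH1B3 protein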
PME-1 primary – blocks human protein phosphatase methylesterase 1; Q9Y570; recombinant PME-1, FP-Rh probe fluorescence polarization; inhibition, % at 5.9 µM; hit rate 0.53% among 320,000; AID 2130;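 active means inhibition above the campaign mean of all compounds plus 3 SD, cut at about 26% in these data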;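 further: competitive labeling of PME-1 active site by serine hydrolase directed probe; 0% = PME-1 with DMSO and 100% = wells lacking PME-1 enzyme; inhibitors block probe labeling so polarization falls and inhibition rises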
Target sequence (Q9Y570 whole entry, looked up): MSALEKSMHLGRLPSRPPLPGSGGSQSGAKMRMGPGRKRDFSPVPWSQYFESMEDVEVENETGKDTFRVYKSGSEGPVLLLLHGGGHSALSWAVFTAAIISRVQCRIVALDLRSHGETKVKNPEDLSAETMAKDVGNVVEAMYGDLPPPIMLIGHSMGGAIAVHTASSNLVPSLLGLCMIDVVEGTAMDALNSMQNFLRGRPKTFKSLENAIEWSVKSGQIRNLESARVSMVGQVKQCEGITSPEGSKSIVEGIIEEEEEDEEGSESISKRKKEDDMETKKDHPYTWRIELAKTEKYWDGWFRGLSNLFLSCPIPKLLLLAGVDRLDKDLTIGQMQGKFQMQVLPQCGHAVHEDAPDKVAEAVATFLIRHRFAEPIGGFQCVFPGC
* hit, by the source's call; / = no result shown. A selection: hits, their analogues and other compounds. The true share with any hit is near 2.9%.

SMILES	pPAFAH inh	PAFAH1B2 FP inh	PAFAH2 FP inh	Fam108B inh	PAFAH1B3 inh	PME-1 primary
CC(=O)N1CCN(C(=O)c2ccc(NS(=O)(=O)c3ccc(Cl)c(Cl)c3)cc2)CC1	/	4	4	/	11	/
COc1ccc(NC(=O)COC(=O)c2ccc(O)cc2)c([N+](=O)[O-])c1	28*	0	49*	4	6	10
CC(=O)Nc1ccc(Nc2c3c4c(cccc4n(C)c2=O)C(=O)c2ccccc2-3)cc1	33*	14	14	15	11	33*
Cc1c(Cl)cccc1NC(=O)Nc1ccn(C)n1	5	2	0	-1	2	3
COC(=O)c1cc(Cl)c(NC(=O)/C=C/c2ccc(Cl)cc2Cl)cc1OC	-2	-2	-3	-9	-9	-9
Cc1nc(SCC(=O)NC(=O)NCc2ccccc2)nc(C)c1C	3	12	2	4	-4	9
CC(/C=N/NC(=O)NC1CCCCC1)=C\c1ccccc1	29*	1	0	-5	12	-3
C[C@H](CO)N1C[C@H](C)[C@@H](CN(C)S(=O)(=O)c2cn(C)cn2)Oc2ccc(NS(=O)(=O)c3ccccc3)cc2C1=O	4	-3	-5	/	2	/
O=C(CSc1nc(-c2ccc(F)cc2)nc2c1Cc1ccccc1O2)Nc1ccc(C(=O)O)cc1	/	-24	-28	/	-35	/
Cc1ccc(C)c(CSc2nnc(CCN)o2)c1	-1	4	5	-1	5	3
Nc1nc(NCCO)nc(NCc2ccccc2)c1[N+](=O)[O-]	4	8	0	7	2	6
COc1cc2nc(-c3ccccc3C)oc(=O)c2cc1OC	1	1	6	0	10	0
CC(OC(=O)Cc1c(F)cccc1Cl)C(=O)NCCC1=CCCCC1 (stereo not drawn)	6	2	1	-8	5	4
COc1ccc(NS(=O)(=O)c2ccc3oc(=S)[nH]c3c2)cc1	22	6	0	0	0	-1
COc1ccc(NC2=C(C(C)=O)C(c3ccc4c(c3)OCO4)C(C(C)=O)C(C)(O)C2)cc1 (stereo not drawn)	11	0	3	5	-3	1
CCc1ccc(/C=C2\Oc3cc(OC(=O)N4CCOCC4)ccc3C2=O)cc1	26*	3	3	0	9	-14
Cn1c(CCC(=O)Nc2ccc(F)cc2)nc2cc(S(=O)(=O)N3CCOCC3)ccc21	-2	1	-3	-1	2	2
CS(=O)(=O)Nc1ccc(C2=NN(C(=O)C3CCCCC3)C(c3cccs3)C2)cc1 (stereo not drawn)	5	-2	-1	-4	3	1
O=C(CCN1C(=O)/C(=C/c2ccccc2F)SC1=S)N[C@@H](CO)Cc1ccccc1	-2	38*	3	-1	1	0
COc1ccc(NS(=O)(=O)c2cccc(C(=O)N3CCCC(C)C3)c2)cc1 (stereo not drawn)	25*	4	4	3	4	-1
Cc1cccc(OCCCC(=O)NNC(=O)c2cccc(N(C)C)c2)c1	3	0	4	/	5	/
OCCCNC(=S)Nc1ccc2nc(-c3ccccn3)c(-c3ccccn3)nc2c1	6	5	-6	-3	-4	-4
O=C(/C(=N\Nc1ccc([N+](=O)[O-])cc1)Sc1nnnn1-c1ccccc1)c1ccccc1	10	16	13	7	2	7
NC1=NC(=O)/C(=C/c2cn(CCC(=O)O)nc2-c2ccc(F)cc2)S1	0	48*	4	0	8	-3
CCOC(=O)c1c(N)sc2c1CCSC2	13	-3	-4	-5	3	1
SMILES	pPAFAH inh	PAFAH1B2 FP inh	PAFAH2 FP inh	Fam108B inh	PAFAH1B3 inh	PME-1 primary
O=C(COC(=O)c1c(F)cccc1F)NCc1cccs1	6	5	20	/	12	/
COc1ccc(C(=O)O)cc1S(=O)(=O)Nc1ccc(Oc2ccccc2)cc1	27*	8	0	/	6	-6
CCCCOC(=O)Oc1ccc2c(=O)c(Oc3cccc(C)c3)coc2c1	27*	3	18	-6	1	3
COCCOC(=O)c1c(C)nc(SCC(=O)Nc2ccc(OC)cc2)c(C#N)c1-c1ccco1	27*	-3	1	3	5	-2
CSc1nc2ccc(NS(=O)(=O)c3ccc(CNC(C)=O)cc3)cc2s1	32*	-3	-2	/	0	3
O=C1N[C@@H](Cc2c[nH]c3ccccc23)COC(=O)[C@@H](Cc2ccc(F)cc2)C/C=C\C[C@H]1CC(=O)N(CCO)Cc1ccccc1	28*	15	4	/	5	/
CC(C)COc1ccc(C(=O)Nc2cc(S(=O)(=O)N3CCOCC3)ccc2N2CCCC2)cc1	7	2	1	/	1	-3
Cc1ccc(C(=O)N2CCCC2)cc1S(=O)(=O)Nc1ccccc1	30*	0	8	2	4	-1
O=C(CCCn1c(SCC(=O)NC2CCCCC2)nc2ccccc2c1=O)NCC1CCCO1 (stereo not drawn)	5	3	-11	-1	11	-6
Cc1cc(C)c2nc(NNC(=O)c3ccc(S(=O)(=O)N4CCCC(C)C4)cc3)sc2c1 (stereo not drawn)	29*	3	-2	7	6	3
COc1cccc(CNC(=O)CSC(=S)N2CCCC2)c1	0	0	-7	6	-7	-2
Cc1ccc(NC2=C/C(=N\S(=O)(=O)c3cccs3)c3ccccc3C2=O)c(C)c1	29*	30*	34*	19*	65*	6
Cc1ccc(S(=O)(=O)NN2C(=O)/C(=C/c3cccn3C)SC2=S)cc1	61*	/	/	1	/	2
Cc1ccc(C(c2nnnn2Cc2ccccc2)N2CCN(Cc3ccccc3)CC2)cc1 (stereo not drawn)	-2	31*	0	1	1	1
Cc1ccc(SCC(=O)Nc2cccc(C)c2)cc1	4	29*	-1	-2	11	-1
CCOC(=O)c1sc(=S)n(-c2ccccc2)c1N	3	-2	1	5	-3	-4
Cc1csc(NC(=O)c2c(-c3c(F)cccc3Cl)noc2C)n1	33*	5	-3	/	-4	-2
Fc1ccccc1Cc1noc(CN2CCCC(CN3CCOCC3)C2)n1 (stereo not drawn)	7	2	3	3	3	-4
Cc1nn(CCOc2ccccc2)c(=O)n1-c1cccc(F)c1	3	1	3	-3	7	-3
O=C1CC(c2cccc(Br)c2)c2cc3c(cc2N1)CCC3 (stereo not drawn)	28*	5	1	-6	4	0
COc1ccc(N2CCN(c3ncnc4c3[nH]c3ccccc34)CC2)cc1	17	-1	4	13	3	32*
CN(C)C(=O)N1CCC(C(=O)N2CCCC(C(=O)c3ccc(C(C)(C)C)cc3)C2)CC1 (stereo not drawn)	26*	1	9	2	2	3
CC(=O)N(C)c1ccc(N=Cc2cc3c(cc2[N+](=O)[O-])OCO3)cc1	7	4	6	0	3	0
Cc1ccc(S(=O)(=O)N2CCOCC2)cc1NC(=O)COC(=O)c1ccccc1OCc1c(C)noc1C	6	-2	9	2	4	32*

Bioassay records (PubChem)
